Test results reported in PubChem BioAssay.
Active and inactive are the calls of the source. Unless noted, the rule behind the calls is not given here.

Assays:
[1] = system: Wnt5a (protein binding on small-molecule microarray); assay: small molecules binding Wnt5a protein – biophysical, small-molecule microarray, 635/667 nm fluorescence, primary screen (AID 1142); conditions: 635 nm fluorescence, higher = more signal;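 note: fluorescence read at 667 nm with signal to noise per printed feature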
[2] = ATP-based viability of Huh7 replicon cells – cell-based, CellTiter-Glo luminescence, basal, 48 h, cytotoxicity control for HCV replication inhibitor project, primary screen (AID 1143); conditions: higher = more signal, called active from +8 up or from −8 down;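 note: Huh7 hepatoma cells carrying a hepatitis C replication reporter with no stimulus; test concentration not given here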
[3] = Pseudomonas biofilm growth suppression – PAO1 strain, BacTiter-Glo luminescence, LB-PBS, primary screen (AID 1144); conditions: P. aeruginosa PAO1 biofilm, 12 h, higher = more signal
[4] = basal CRE-LacZ reporter activity in PC12 – cell-based, unstimulated, primary screen (AID 1145); conditions: no forskolin, luminescence, 4.5 h, higher = more signal, called active from +8 up or from −8 down
[5] = forskolin-driven CRE-LacZ activity in PC12 – cell-based, CRE-LacZ reporter, forskolin-stimulated, primary screen (AID 1146); conditions: luminescence, 4.5 h, higher = more signal, called active from +8 up or from −8 down;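 note: PC12 cells with 6xCRE LacZ reporter stimulated by forskolin 10 µM; beta-galactosidase reporter signal reflecting CREB driven transcription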
[6] = target: Streptavidin (Streptomyces avidinii) (UniProt P22629); assay: compounds binding control protein streptavidin – biophysical, small-molecule microarray, 635/667 nm fluorescence, artefact control for SMM compound annotation, primary screen (AID 1147); conditions: higher = more signal;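 note: signal reflects streptavidin binding to arrayed compounds as a control protein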
Streptavidin (Streptomyces avidinii), sequence (P22629 whole entry, looked up): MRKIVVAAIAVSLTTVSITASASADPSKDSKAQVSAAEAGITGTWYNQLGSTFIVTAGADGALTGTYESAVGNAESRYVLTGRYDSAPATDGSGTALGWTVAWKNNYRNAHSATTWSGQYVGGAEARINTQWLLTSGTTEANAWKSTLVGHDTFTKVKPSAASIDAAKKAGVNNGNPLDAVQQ

[7] = probe aInhba binding on compound microarray – biochemical, small-molecule microarray, 635/667 nm fluorescence, primary screen (AID 1148); conditions: higher = more signal;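 note: score merges 667nm spot fluorescence with signal-to-noise for antibody binding to printed compounds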
[8] = target: Torsin-1A (Homo sapiens) (UniProt O14656); assay: TOR1A wild-type binding on microarray – cell lysate, small-molecule microarray, lysate, 635/667 nm, primary screen (AID 1149); conditions: COS7 hTOR1A-WT lysate, 635 nm fluorescence, higher = more signal
Torsin-1A (Homo sapiens), sequence (O14656 whole entry, looked up): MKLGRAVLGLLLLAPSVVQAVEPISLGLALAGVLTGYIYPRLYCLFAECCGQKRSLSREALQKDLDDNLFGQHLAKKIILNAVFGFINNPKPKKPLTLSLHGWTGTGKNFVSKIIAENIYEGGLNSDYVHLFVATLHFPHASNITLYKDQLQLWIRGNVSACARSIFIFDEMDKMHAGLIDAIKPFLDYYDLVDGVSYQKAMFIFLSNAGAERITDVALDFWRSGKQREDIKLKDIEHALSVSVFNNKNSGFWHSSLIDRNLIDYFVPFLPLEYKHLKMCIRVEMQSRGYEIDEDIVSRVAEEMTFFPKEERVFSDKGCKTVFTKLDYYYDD

[9] = target: Torsin-1A (Homo sapiens) (UniProt O14656); assay: torsin A mutant lysate binding on microarrays – cell lysate, small-molecule microarray, COS7 lysate, 635/667 nm fluorescence, primary screen (AID 1150); conditions: COS7 hTOR1A mutant lysate, 635 nm fluorescence, higher = more signal;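 note: score pools 667 nm emission and signal to noise measuring lysate protein binding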
[10] = system: Sonic hedgehog protein (Shh); assay: Sonic hedgehog microarray binding compounds – biochemical, small-molecule microarray, 635/667 nm fluorescence, primary screen (AID 1151); conditions: 635 nm fluorescence, higher = more signal;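 note: Shh protein binding to compounds spotted on small-molecule microarray slides; score combines spot fluorescence intensity with signal-to-noise across triplicate slides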

Row | Compound | composite z-score [1] | z-score [2] | z-score [3] | z-score [4] | z-score [5] | composite z-score [6] | composite z-score [7] | composite z-score [8] | composite z-score [9] | composite z-score [10]
1 | C=CCNC(=O)[C@@H]1[C@H]2C(=O)O[C@H](c3ccccc3)[C@H](c3ccccc3)N2[C@H](c2ccccc2OCCO)[C@@]12C(=O)Nc1ccc(C#CCC(C(=O)OC)C(=O)OC)cc12 | 0.0142 | -6.3 (inactive) | 0.616 (inactive) | -0.191 (inactive) | -1.03 (inactive) | 0.0625 | 0.84 | 0.834 | 0.566 | 0.499
2 | CCCC=C(CCC)[C@@H](NP(=O)(c1ccccc1)c1ccccc1)c1ccc(-c2ccccc2)cc1 | 0.363 | -1.53 (inactive) | 0.892 (inactive) | 0.204 (inactive) | 1.24 (inactive) | 1.09 | 0.3 | 0.804 | 1.68 | -0.0804
3 | CC(C)=C1C(=O)C(c2ccccc2)=C2CN3C(=O)N(CCc4ccccc4)C(=O)[C@]3(Cc3ccc(C(F)(F)F)cc3)[C@H]21 | -0.199 | -0.28 (inactive) | 0.408 (inactive) | 0.966 (inactive) | 0.96 (inactive) | 0.37 | 0.23 | -0.0473 | -0.336 | -1.18
4 | CCCNC(=O)[C@@]1(Sc2ccc(C)cc2)CC(=O)N(C2Cc3ccccc3C2)[C@@H]1c1ccc(CO)cc1I | 0.196 | -0.812 (inactive) | 0.594 (inactive) | -0.374 (inactive) | 1.73 (inactive) | 0.419 | 0.27 | 0.418 | 0.309 | 0.737
5 | CCCNC(=O)[C@@]1(C)c2ccccc2C(=O)N(c2ccc(C)cn2)[C@H]1c1ccc(CO)cc1 | -0.297 | 0.242 (inactive) | -0.31 (inactive) | 1.29 (inactive) | -0.0049 (inactive) | -0.516 | 0.0398 | 0.399 | 0.266 | 0.224
6 | O=C1C2C=CC(C(O)C3CC=CCC3)N(Nc3ccccc3)C2C(=O)N1c1ccccc1 (stereo not given) | -0.0727 | -2.74 (inactive) | -0.879 (inactive) | 0.426 (inactive) | 0.305 (inactive) | 0.801 | 0.292 | -0.235 | 0.687 | -0.143
7 | COc1ccc([Si](C)(C)[C@@H]2[C@@H](CC(=O)N3CCC[C@H]3CO)O[C@]3(C(=O)N(Cc4cccc(N5C(=O)COc6ccccc65)c4)c4ccccc43)[C@H]2C)cc1 | 0.326 | -5.39 (inactive) | 0.425 (inactive) | 1.5 (inactive) | -0.361 (inactive) | 0.554 | -0.0494 | 0.95 | 0.938 | 1.12
8 | COC(=O)[C@@]1(Cc2ccc(OC)cc2)[C@H]2c3cc(C(=O)N(C)C)n(Cc4ccc(OC(F)(F)F)cc4)c3C[C@H]2CN1C(=O)c1ccccc1 | -0.223 | -2.6 (inactive) | 0.043 (inactive) | 4.4 (inactive) | 74 (active) | 0.539 | 0.185 | -0.178 | 0.555 | -0.955
9 | COc1ccc([Si](C)(C)[C@@H]2[C@@H](CCO)O[C@]3(C(=O)N(Cc4ccccc4)c4ccc(NC(=O)[C@H](C)O)cc43)[C@H]2C)cc1 | 0.514 | -7.95 (inactive) | -1.07 (inactive) | 12.2 (active) | -0.161 (inactive) | 0.753 | 0.108 | 1.05 | 0.854 | 1.95
10 | OCCCC1=CC(c2ccc(CN3CCCC3)cc2)N(Cc2cc3c(cc2Br)OCO3)CC1 (stereo not given) | 0.268 | -1.1 (inactive) | -0.808 (inactive) | -0.932 (inactive) | 0.821 (inactive) | 0.0246 | -0.152 | 0.763 | 0.585 | 1.04
11 | CCCCN1CC=CC23O[C@@H]4/C=C\CCC(C)OC(=O)C4[C@H]2C(=O)N(CCCO)[C@@H]3C1=O (stereo not given in full) | -0.636 | -0.183 (inactive) | 1.21 (inactive) | 0.0605 (inactive) | 0.0507 (inactive) | -0.774 | -0.247 | -1.54 | -1.15 | -0.36
12 | COc1cc2c(cc1O)C=[N+](Cc1sc3ccccc3c1Cl)CC2 | -0.245 | -2.33 (inactive) | 0.206 (inactive) | -0.348 (inactive) | 0.982 (inactive) | 0.0042 | -0.0308 | 0.166 | 0.276 | 0.66
13 | CCCC=C(CCC)[C@@H](NS(=O)(=O)CC12CCC(CC1=O)C2(C)C)c1ccc(C(=O)OC)cc1 (stereo not given in full) | 0.0202 | -0.816 (inactive) | -1.06 (inactive) | -0.572 (inactive) | 0.0711 (inactive) | 0.333 | 0.361 | 0.924 | 0.792 | 0.31
14 | COc1ccc([Si](C)(C)[C@H]2[C@H](CC(=O)N(CCO)Cc3ccccc3)O[C@@]3(C(=O)N(C)c4c(Br)cc(C)cc43)[C@@H]2C)cc1 | 0.306 | -5.69 (inactive) | -1.43 (inactive) | 9.7 (active) | -2.49 (inactive) | 0.527 | -0.128 | 2.12 | 1.98 | 1.72
15 | Cc1cc(C)c(C(O)C2C=CC3C(=O)N(c4ccccc4)C(=O)C3N2Nc2ccccc2F)c(C)c1 (stereo not given) | -0.122 | 0.224 (inactive) | -0.386 (inactive) | 0.44 (inactive) | -0.425 (inactive) | 0.563 | 0.122 | -0.489 | -0.395 | 0.0807
16 | C=CCC(OC(C)=O)[C@@H]1[C@@H](N(Cc2ccc(-c3ccccc3)cc2)C(=O)c2ccc(-c3ccccc3)cc2)c2cc(OCCCO)ccc2N1C(=O)c1ccc2ccccc2c1 (stereo not given in full) | 0.028 | 0.39 (inactive) | -0.0995 (inactive) | -0.23 (inactive) | 0.318 (inactive) | 0.485 | -0.101 | 0.0449 | -0.0178 | 0.255
17 | COC(=O)[C@@]1(Cc2ccc(OC)cc2)[C@H]2c3cc(C(=O)N4CCCC4)n(CCc4c[nH]c5ccc(OC)cc45)c3C[C@H]2CN1C(=O)c1ccccc1 | 0.411 | -3.16 (inactive) | 0.717 (inactive) | 0.201 (inactive) | -0.715 (inactive) | 1.5 | 0.35 | -0.0701 | 0.327 | -0.565
18 | CC#CCO[Si](C#Cc1ccccc1)(C(C)C)C(C)C | -0.254 | -1.35 (inactive) | 0.687 (inactive) | -0.985 (inactive) | 0.852 (inactive) | -1.07 | -0.106 | -1.43 | -0.811 | 0.12
19 | O=C1CS(=O)(=O)C(c2cccc([N+](=O)[O-])c2)N1c1ccccc1 (stereo not given) | 0.388 | -1.67 (inactive) | -1.16 (inactive) | -0.231 (inactive) | -1.44 (inactive) | 0.392 | 1.03 | 0.909 | 0.655 | 0.781
20 | CN(C)CCCCCCNC(=O)[C@@H]1C[C@@H]2C(=O)N3CCC[C@H]3C(=O)N2[C@@H]1c1cccc(OCCO)c1 | 0.697 | -0.0705 (inactive) | 0.15 (inactive) | 0.151 (inactive) | 0.766 (inactive) | 0.656 | 1.06 | 1.99 | 1.43 | 1.54
21 | O=C1[C@H]2C=C(I)[C@H](C[C@@H]2OCCOCCO)[C@@]12CO2 | 0.0712 | 1.05 (inactive) | -0.0471 (inactive) | 1.67 (inactive) | 0.839 (inactive) | 1.08 | -0.106 | 0.48 | -0.0946 | 0.719
22 | CN(C)c1ccc(C(O)C2C=CC3C(=O)NC(=O)C3N2Nc2ccccn2)cc1 (stereo not given) | 0.0094 | 1 (inactive) | 0.161 (inactive) | -1.49 (inactive) | 0.337 (inactive) | 0.0863 | -0.152 | 1.05 | 0.927 | 0.862
